The source of these data is PubChem BioAssay (NCATS).

Records with an inconclusive call do not appear. A number with no mark means an inactive call. The source made the active and inactive calls. The call rests on the fitted dose curve; in most records, active means well fitted curve in the direction sought with a large enough effect; inconclusive means small, poorly fitted or top-dose-only effect, or another doubt; inactive means no such curve, though single readings can be large; an effect the other way counts as inactive or inconclusive.

Assay [1] concerns the target Rap guanine nucleotide exchange factor 3 (Homo sapiens) (UniProt O95398). Description: Confirmatory qHTS for antagonist of cAMP-regulated guanine nucleotide exchange factor 3 (EPAC1) (AID 1645880).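 Further: plate controls were DMSO only for no effect and full effect of the ATA control for full effect; nearly all actives have a fitted effect of over 55% in size.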 The method, boiled down:
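Released BODIPY-GDP fluoresces less than Rap1-bound BODIPY-GDP; the signal is followed at 480/540 nm at 5-min intervals over 30 min, after 5 min at room temperature. Reactions contain 100 nM EPAC1, 250 nM RAP1B-BODIPY-GDP and 50 uM GDP; results are normalized to ATA and DMSO.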
For orientation: In qHTS, concentration-response curves come from the screen itself.

The target is the same in assay [2]. The assay can be described thus: Confirmatory qHTS for agonist of cAMP-regulated guanine nucleotide exchange factor 3 (EPAC1) (AID 1645881). Further: nearly all actives have a fitted effect of over 75% in size. Further: potency means the concentration at half of the fitted maximal effect.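 On activation: EPAC1 catalysed release of BODIPY-GDP from Rap1B seen as fluorescence loss; 100% = effect of cAMP agonist control.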
Assay [3] has as its target Rap guanine nucleotide exchange factor 4 (Homo sapiens) (UniProt Q8WZA2). Description: Confirmatory qHTS for agonist of cAMP-regulated guanine nucleotide exchange factor 4 (EPAC2) (AID 1645884).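 Further: nucleotide exchange releases bodipy-GDP from Rap1 and this lowers its fluorescence; nearly all actives have a fitted effect of over 65% in size.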 Further: potency means the concentration at half of the fitted maximal effect. On activation: on the % scale 0 is the no-effect control and ±100 the full control effect.
The target is the same in assay [4]. Description: Confirmatory qHTS for antagonist of cAMP-regulated guanine nucleotide exchange factor 4 (EPAC2) (AID 1645885). Further: nearly all actives have a fitted effect of over 25% in size. Further: potency means the concentration at half of the fitted maximal effect. On activity change, negative = inhibition: on the % scale 0 is the no-effect control and ±100 the full control effect.
In assay [5] the target is Rap guanine nucleotide exchange factor 3 (Homo sapiens) (UniProt O95398). The assay can be described thus: Counterscreen qHTS for antagonist of cAMP-regulated guanine nucleotide exchange factor 3 (EPAC1) (AID 1645888). Further: % of control where 0% means no effect. A digest of the protocol:
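Rap1B–BODIPY-GDP (250 nM) with 50 uM GDP; compounds pin-transferred to 9.74 nM–152 uM final (activator) or from 7.32 nM upwards (inhibitor). Fluorescence Ex/Em 480/540 nm read at 5 and 30 min, then after adding cAMP or buffer, at room temperature.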
Background: The purpose of a counterscreen is to sort out artefacts and off-target activity.

Rap guanine nucleotide exchange factor 3 (Homo sapiens), sequence (O95398 whole entry, looked up): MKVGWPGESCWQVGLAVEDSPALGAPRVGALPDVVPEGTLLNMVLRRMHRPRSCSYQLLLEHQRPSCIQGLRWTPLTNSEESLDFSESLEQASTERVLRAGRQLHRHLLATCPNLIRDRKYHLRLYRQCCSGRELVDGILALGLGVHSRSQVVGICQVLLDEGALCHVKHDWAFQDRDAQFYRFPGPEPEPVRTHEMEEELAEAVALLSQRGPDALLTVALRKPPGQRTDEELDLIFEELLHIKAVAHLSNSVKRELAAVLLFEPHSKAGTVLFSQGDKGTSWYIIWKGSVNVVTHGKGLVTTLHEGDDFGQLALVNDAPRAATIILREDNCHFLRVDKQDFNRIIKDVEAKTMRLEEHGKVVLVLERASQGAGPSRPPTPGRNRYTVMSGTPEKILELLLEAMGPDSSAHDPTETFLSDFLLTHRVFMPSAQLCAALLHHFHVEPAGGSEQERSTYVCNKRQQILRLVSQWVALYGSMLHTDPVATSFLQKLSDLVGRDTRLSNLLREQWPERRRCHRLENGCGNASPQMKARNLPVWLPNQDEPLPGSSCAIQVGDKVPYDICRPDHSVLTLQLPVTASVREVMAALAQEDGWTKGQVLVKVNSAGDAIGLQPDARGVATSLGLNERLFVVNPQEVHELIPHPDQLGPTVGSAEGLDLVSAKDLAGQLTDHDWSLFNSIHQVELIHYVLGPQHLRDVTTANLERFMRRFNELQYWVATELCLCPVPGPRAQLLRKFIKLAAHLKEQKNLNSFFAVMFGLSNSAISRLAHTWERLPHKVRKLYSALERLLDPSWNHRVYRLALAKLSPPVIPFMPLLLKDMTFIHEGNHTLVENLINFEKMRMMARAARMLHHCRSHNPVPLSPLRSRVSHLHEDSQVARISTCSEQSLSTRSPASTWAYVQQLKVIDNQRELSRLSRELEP
Rap guanine nucleotide exchange factor 4 (Homo sapiens), sequence (Q8WZA2 whole entry, looked up): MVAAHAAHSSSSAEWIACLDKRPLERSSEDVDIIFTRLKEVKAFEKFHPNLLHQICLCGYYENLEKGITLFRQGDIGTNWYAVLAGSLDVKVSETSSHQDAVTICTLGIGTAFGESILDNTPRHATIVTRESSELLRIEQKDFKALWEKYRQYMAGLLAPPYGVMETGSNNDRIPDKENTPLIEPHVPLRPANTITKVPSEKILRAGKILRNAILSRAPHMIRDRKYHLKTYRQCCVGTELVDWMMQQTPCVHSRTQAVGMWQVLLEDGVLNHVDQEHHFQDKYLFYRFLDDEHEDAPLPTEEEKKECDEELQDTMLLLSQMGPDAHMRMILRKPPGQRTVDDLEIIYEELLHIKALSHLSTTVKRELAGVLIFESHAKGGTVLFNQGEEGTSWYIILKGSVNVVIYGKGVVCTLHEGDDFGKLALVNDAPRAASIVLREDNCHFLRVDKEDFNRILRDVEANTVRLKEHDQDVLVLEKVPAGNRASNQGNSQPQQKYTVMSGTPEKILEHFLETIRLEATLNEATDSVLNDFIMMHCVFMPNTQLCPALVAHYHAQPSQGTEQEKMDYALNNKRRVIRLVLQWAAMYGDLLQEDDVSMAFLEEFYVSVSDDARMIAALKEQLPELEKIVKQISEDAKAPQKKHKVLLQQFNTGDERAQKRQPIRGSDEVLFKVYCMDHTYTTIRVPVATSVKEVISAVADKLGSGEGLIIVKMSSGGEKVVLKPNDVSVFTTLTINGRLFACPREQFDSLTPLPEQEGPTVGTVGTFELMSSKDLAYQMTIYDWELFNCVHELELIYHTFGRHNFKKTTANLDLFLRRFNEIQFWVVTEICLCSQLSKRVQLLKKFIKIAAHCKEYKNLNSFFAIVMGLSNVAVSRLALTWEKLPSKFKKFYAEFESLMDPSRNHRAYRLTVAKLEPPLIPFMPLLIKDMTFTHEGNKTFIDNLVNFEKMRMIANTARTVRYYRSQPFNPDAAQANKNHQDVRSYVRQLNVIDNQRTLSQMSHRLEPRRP

Consider `CC1CN(C(=O)CCC(=O)NCc2ccccc2)c2ccccc2S1` (stereo not given), for which the Potency entry in assay [1], in assay [2], in assay [3], in assay [4] and in assay [5] was “inactive” throughout.

As for `CC(C)(C)c1cc(NC(=O)COC(=O)c2ccc(O)cc2O)n(-c2ccccc2)n1`, the Potency result in assay [1], in assay [2] and in assay [4] was “inactive” each time. Further, the activation in assay [3] is 8.65% [at 17.1 µM, percent relative to cAMP agonist control]. In addition, the activity change, negative = inhibition in assay [5] was -16.3% [at 30.8 µM].

Take `N#Cc1c(NC(=O)c2ccccc2)sc2c1CCCCC2`: the Potency result in assay [1], in assay [2] and in assay [4] was “inactive” in each case. The activation in assay [3] was 10.4% [at 17.1 µM, percent relative to cAMP agonist control]. Besides, the activity change, negative = inhibition in assay [5] is 2.87% [at 30.8 µM].

As to `CCc1cccc2sc(N3CCN(C(=O)C4CC4)CC3)nc12`, the Potency result in assay [1], in assay [2], in assay [3] and in assay [5] was “inactive” throughout. In addition, in assay [4], the outcome was “inactive [at 12.7 µM]”.

As to `CC(=O)Nc1ccc(NC(=O)CCC(=O)OCC(=O)c2ccc(C)c([N+](=O)[O-])c2)cc1`, the Potency entry in assay [1], in assay [2], in assay [3], in assay [4] and in assay [5] was “inactive” throughout.

Regarding `CC(=O)C1=C(C)OC2(O)c3ccccc3C(=O)C12O` (stereo not given), the Potency result in assay [1], in assay [2] and in assay [4] was “inactive” each time. The activation in assay [3] was 4.3% [at 17.1 µM, percent relative to cAMP agonist control]. The activity change, negative = inhibition in assay [5] was -10.4% [at 30.8 µM].

Consider `Cc1ccc2nc(-c3ccccc3)c(Cc3ccccn3)n2c1`, for which the Potency result in assay [1], in assay [2], in assay [3], in assay [4] and in assay [5] was “inactive” in each case.

In the case of `Cc1ncc(CO)c(/C=N/NC(=O)c2cc(Br)ccc2O)c1O`, the Potency result in assay [1], in assay [2] and in assay [4] was “inactive” each time. Besides, the activation in assay [3] was 0% [at 17.1 µM, percent relative to cAMP agonist control]. In assay [5], the activity change, negative = inhibition was -9.07% [at 30.8 µM].

In the case of `COC(=O)c1c(SC)nc2ccccc2c1OCc1ccc(Br)cc1`, the Potency entry in assay [1], in assay [2], in assay [3], in assay [4] and in assay [5] was “inactive” throughout.

For the compound `CC(=O)Nc1ccc(S(=O)(=O)NCCC(=O)Nc2cc(C)ccn2)cc1`, the Potency entry in assay [1], in assay [2], in assay [3], in assay [4] and in assay [5] was “inactive” each time.

With `O=C(Nc1cccc(Cl)c1)C1CCCN(C2=NS(=O)(=O)c3ccccc32)C1` (stereo not given), the Potency entry in assay [1], in assay [2], in assay [3], in assay [4] and in assay [5] was “inactive” in each case.

Take `CN1N=C(C(C)(C)C)CC1=O`: the Potency entry in assay [1], in assay [2], in assay [3], in assay [4] and in assay [5] was “inactive” each time.

Regarding `O=C(CSCC(=O)N1CCOCC1)Nc1nc(-c2ccccc2)cs1`, the Potency result in assay [1], in assay [2], in assay [3] and in assay [5] was “inactive” throughout. For the same compound, the Potency in assay [4] is 84.9 µM (active).

Turning to `O=C(NCC(c1ccco1)N1CCN(c2ccccc2F)CC1)c1cccs1` (stereo not given), the Potency entry in assay [1], in assay [2] and in assay [4] was “inactive” in each case. For the same compound, the activation in assay [3] is 5.11% [at 17.1 µM, percent relative to cAMP agonist control]. Also, the activity change, negative = inhibition in assay [5] is 6.53% [at 30.8 µM].

In the case of `N#Cc1cc2c(=O)n3ccccc3nc2n(-c2nnc(SCc3ccccc3Cl)s2)c1=O`, the Potency result in assay [1], in assay [2], in assay [3], in assay [4] and in assay [5] was “inactive” in each case.

On to `CC(C)c1nc(SCC(=O)N2CCCc3ccccc32)c2c(=O)n(C)c(=O)n(C)c2n1`, for which the Potency entry in assay [1], in assay [2], in assay [3], in assay [4] and in assay [5] was “inactive” each time.

As to `Cc1ccc(NC(=O)c2ccc(Cl)c(S(=O)(=O)N3CCc4ccccc43)c2)nc1`, the Potency result in assay [1], in assay [2], in assay [3], in assay [4] and in assay [5] was “inactive” throughout.

Consider `Nc1ccc2c3c(cccc13)-c1ccccc1-2`, for which the Potency result in assay [1], in assay [4] and in assay [5] was “inactive” throughout. In addition, the Potency in assay [2] and in assay [3] was 100 µM (active) each time.

In the case of `CCOC(=O)[C@@H](NC(=O)/C=C/[C@H]1O[C@@H](n2cc(C)c(=O)[nH]c2=O)C[C@@H]1O)C(C)C`, the Potency entry in assay [1], in assay [2], in assay [3], in assay [4] and in assay [5] was “inactive” each time.

Turning to `CCN(CC)S(=O)(=O)c1cccc(-c2nnc(SCC(N)=O)n2C)c1`, the Potency result in assay [1], in assay [2], in assay [3], in assay [4] and in assay [5] was “inactive” throughout.

On to `CC(Oc1ccc(-c2nnco2)cc1)C(=O)N1CCOCC1` (stereo not given), for which the Potency entry in assay [1], in assay [2], in assay [3], in assay [4] and in assay [5] was “inactive” each time.

As to `CC(C)(C)c1ccc(OCCC(=O)OCC(=O)Nc2ccc(N3CCOCC3)cc2)cc1`, the Potency entry in assay [1], in assay [2], in assay [3], in assay [4] and in assay [5] was “inactive” throughout.

Consider `CC(C)(C)NC(=O)NC(=O)CN1CCc2ccccc21`, for which the Potency entry in assay [1], in assay [2] and in assay [4] was “inactive” throughout. The activation in assay [3] is 4.54% [at 17.1 µM, percent relative to cAMP agonist control]. In addition, in assay [5], the activity change, negative = inhibition is 5.54% [at 30.8 µM].

As to `CN(c1ncnc2onc(-c3cccc(Cl)c3)c12)C1CCCCC1`, the Potency result in assay [1], in assay [2], in assay [3] and in assay [5] was “inactive” throughout. Besides, in assay [4], the outcome was “inactive [at 12.7 µM]”.
